# Experimental data published in PubChem BioAssay (NCATS).
# Inconclusive results are not listed. Entries that show only a call come without a potency. The source made the active and inactive calls. Calls come from the whole dose curve; as a rule, active = well fitted curve in the direction sought with a large enough effect; inconclusive = small, poorly fitted or top-dose-only effect, or another doubt; inactive = no such curve, though single readings can be large; an effect the other way counts as inactive or inconclusive.
# Tests used:
# [1] = Confirmatory screen GU Rhodamine qHTS for Zika virus inhibitors qHTS (AID 1347157); note: potency is the fitted concentration of half-maximal effect; nearly all actives have a fitted effect of over 70% in size
# In short: (§1)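 Compounds, tested up to 114 microM, were incubated for 15 minutes with 25 nM unlinked NS2B-NS3 protease at pH 8.0. Cleavage of 1.5 microM Rhodamine110 substrate was then followed by fluorescence for 15 minutes.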
# [2] = ZIKV-mCherry secondary qHTS for Zika virus inhibitors (AID 1347158); note: top concentration of the series differs between compounds
# In short: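 After overnight seeding at 37 °C, Vero cells receive compound and then ZIKV-mCherry (MOI 1). Following 48-72 h infection, cells are fixed, counterstained with Hoechst, and imaged; percent infected cells is derived from an mCherry intensity cut-off of 450 RFU.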
# [3] = tested on: Zika virus NS2B-NS3 protease (unlinked complex); test: Primary screen GU Rhodamine qHTS for Zika virus inhibitors: Unlinked NS2B-NS3 protease assay (AID 1347159); note: nearly all actives have a fitted effect of over 60% in size; note: potency is the fitted concentration of half-maximal effect
# In short: as §1
# [4] = tested on: Zika virus NS2B-NS3 protease (linked construct); test: Primary screen NINDS Rhodamine qHTS for Zika virus inhibitors (AID 1347160); note: nearly all actives have a fitted effect of over 55% in size; note: potency is the fitted concentration of half-maximal effect
# In short: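 Percent inhibition, normalized to uninhibited and enzyme-free controls, is fitted to a 4-parameter Hill equation. Fluorescence change comes from a 15-min cleavage of 1.5 microM bis-peptide Rhodamine110 substrate by 25 nM linked NS2B-NS3 at room temperature.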
# [5] = Confirmatory screen NINDS Rhodamine qHTS for Zika virus inhibitors (AID 1347161); note: potency is the fitted concentration of half-maximal effect; nearly all actives have a fitted effect of over 60% in size
# In short: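 Purified NS2B-NS3 protease with the NS2B hydrophilic domain joined by a flexible linker (25 nM) in 10 mM Tris-HCl pH 8.0, 0.01% Tween 20, preincubated 15 min at RT with compound; Rhodamine110 peptide substrate 1.5 µM; fluorescence change over 15 min; 4-parameter Hill fit.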
# [6] = Vero cells viability qHTS for Zika virus inhibitors (AID 1347167)
# In short: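 Cells seeded at 2.5 x 10^5 cells/mL in DMEM with 4% FBS and attached overnight at 37 degrees C, then exposed to compound for 24 to 48 hours. Viability read as ATP content by CellTiter Glo luminescence.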
# [7] = tested on: Zika virus NS2B-NS3 protease; test: Primary screen GU AMC qHTS for Zika virus inhibitors (AID 1347154); note: nearly all actives have a fitted effect of over 70% in size
# In short: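 Unlinked Zika NS2B hydrophilic domain–NS3 protease complex at 25 nM in 10 mM Tris-HCl pH 8.0, 0.01% Tween 20, with an AMC peptide substrate. Fluorescence change (340/450 nm) over 15 min at room temperature, normalized to controls, fitted to 4-parameter Hill.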
structure (smiles),measurement,setting,value
Cc1cc(C)c2c(c1)C(N(Cc1cc(C(F)(F)F)cc(C(F)(F)F)c1)c1nnn(C)n1)CCCN2CC1CCC(C(=O)O)CC1 (stereo not given),Potency,[1],8.79 µM (active)
same,Potency,[2],inactive
same,Potency,[3],3.16 µM (active)
same,Potency,[4],3.55 µM (active)
same,Potency,[5],4.94 µM (active)
same,outcome,[6],inactive
O=S(=O)(c1ccccc1)N(CC(F)(F)F)c1ccc(C(O)(C(F)(F)F)C(F)(F)F)cc1,Potency,[7],inactive
same,Potency,[4],inactive
C[C@@H](c1ccc2nccn2c1)n1nnc2ncc(-c3cnn(C)c3)nc21,Potency,[3],inactive
same,Potency,[4],inactive
Cc1ccc(C)c(-c2cc(C(F)(F)F)nn2-c2ccc(S(N)(=O)=O)cc2)c1,Potency,[3],inactive
COc1ccc(N2CCN(C(=O)c3cc4c(s3)-c3ccccc3S(=O)(=O)C4)CC2)cc1,Potency,[3],inactive
same,Potency,[4],inactive
C=C(C)[C@@H]1CC[C@]2(C(=O)O)CC[C@]3(C(=O)O)[C@H](CCC4[C@@]5(C)CCC(=O)C(C)(C)C5CC[C@]43C)C12 (stereo not given in full),Potency,[3],inactive
same,Potency,[4],inactive
O=c1cc(OCc2ccc(F)cc2)ccn1-c1ccc(OCCN2CCCC2)cc1,Potency,[3],inactive
same,Potency,[4],inactive
Cc1csc2c(N[C@@H](C)CN3CCN(S(=O)(=O)c4ccc(Cl)c(Cl)c4)CC3)ncnc12,Potency,[3],inactive
same,Potency,[4],inactive
CCn1c(N)c(C(=O)NC)c(=O)c2ccc(C#CC(C)(O)COC)nc21 (stereo not given),Potency,[3],inactive
same,Potency,[4],inactive
CC(=O)O[C@@H]1CC[C@@]2(C)C(CC[C@]3(C)C2[C@H](O)C=C2[C@H]4[C@@H](C)[C@H](C)CC[C@]4(C)CC[C@]23C)[C@@]1(C)C(=O)O (stereo not given in full),Potency,[3],7.08 µM (active)
same,Potency,[4],11.2 µM (active)
COc1ccc([C@H]2Cc3cccc(O)c3C(=O)O2)cc1OC,Potency,[3],inactive
same,Potency,[4],inactive
